{
  "source": "PubChem BioAssay (NCATS)",
  "note": "Records with an inconclusive call do not appear. Where a call stands in place of a potency, no number is given. Activity calls are given as the source filed them. The call rests on the fitted dose curve; in most records, active means well fitted cell-killing curve with a large enough effect; inconclusive means small, poorly fitted or top-dose-only effect, or effect the other way; inactive means no such curve, though single readings can be large or run the other way. Potency means the concentration at half of the fitted maximal effect.",
  "data": [
    {"experiment": "Quantitative High-Throughput drug screen in 47 multiple myeloma cell lines against the NCATS MIPE library collection: KMS34_JCRB cell viability assay (AID 1918985); further: nearly all actives have a fitted effect of over 40% in size", "settings": "KMS34 myeloma viability, CellTiter-Glo ATP luminescence, 48 h; series mostly up to 45.8 µM", "source_text": "PI: Beverly A. Mock Ph.D.\nLaboratory of Cancer Biology and Genetics,\nCenter for Cancer Research, National Cancer Institute,\nNational Institute of Health, Bethesda, Maryland\nDrug resistance and disease progression are common in multiple myeloma (MM) patients, underscoring the need for new therapeutic combinations. […] We hypothesized that effective combinations would reduce MYC expression and enhance p16 activity. […] These preclinical data identify potentially useful drug combinations for evaluation in drug-resistant MM and reveal potential mechanisms of combined drug sensitivity.\nDescribed herein is the primary MIPE qHTS used to cherrypick compounds. Validated compounds were then further tested for potential synergistic activiy.\n[1] Peat TJ, Gaikwad SM, Dubois W, Gyabaah-Kessie N, Zhang S, Gorjifard S, Phyo Z, Andres M, Hughitt VK, Simpson RM, Miller MA, Girvin AT, Taylor A, Williams D, D'Antonio N, Zhang Y, Rajagopalan A, Flietner E, Wilson K, Zhang X, Shinn P, Klumpp-Thomas C, McKnight C, Itkin Z, Chen L, Kazandijian D, Zhang J, Michalowski AM, Simmons JK, Keats J, Thomas CJ, Mock BA. Drug combinations identified by high-throughput screening promote cell cycle transition and upregulate Smad pathways in myeloma. Cancer Lett. 2023 Aug 1;568:216284. doi: 10.1016/j.canlet.2023.216284. Epub 2023 Jun 24. PMID: 37356470; PMCID: PMC10408729.\nSEQUENCE No. (e.g., 1, 2, 3, etc.); […] (e.g., Cells, Incubation, Reagent, etc.); VALUE and DESCRIPTION.\n1; Cells; 5 uL; white, solid bottom 1536-well Greiner assay plate.\n2; Compounds; 23 nL; Kalypsis pin tool (Wako USA) equipped with a 1536-well pin head to transfer to the assay plates.\n3; Incubation; 48 hours; 37C incubation.\n4; Reagent;5uL; CellTiter Glo (Promega).\n5; Detector; 425V; Luminescence; Viewlux PerkinElmer.\nNOTES (numbers refer to Sequence numbers above)\n1. The cell-based screening methods employed in this study were like those previously published. Briefly, the corresponding myeloma cell lines were screened in 1,536-well plates with 500 cells, 5-uL per well for inhibition of cell viability (assessed by measuring ATP levels with CellTiterGlo).\n2. NCATS MIPE 4.0 library of approved and investigational drugs were added using the Kalypsis pin tool. Wells treated with DMSO only for 100% viability and media only for 0% viability were used as controls.\n3. The assay plates were covered and incubated for 48 hours in a 37C, 5% CO2 incubator with controlled humidity.\n4. After 48 hours, CellTilter-GloTM luminescent substrate mix (Promega) reagent was added to the assay plate and plates we incubated for 5 min at room temperature.\n5. Signal was measured as median relative luminescence units on a ViewLux (PerkinElmer) multiplate reader.\n[1] Heske CM, Davis MI, Baumgart JT, Wilson K, Gormally MV, Chen L, Zhang X, Ceribelli M, Duveau DY, Guha R, Ferrer M, Arnaldez FI, Ji J, Tran HL, Zhang Y, Mendoza A, Helman LJ, Thomas CJ. Matrix Screen Identifies Synergistic Combination of PARP Inhibitors and Nicotinamide Phosphoribosyltransferase (NAMPT) Inhibitors in Ewing Sarcoma. Clin Cancer Res. 2017 Dec 1;23(23):7301-7311. doi: 10.1158/1078-0432.CCR-17-1121. Epub 2017 Sep 12. PMID: 28899971; PMCID: PMC6636827.", "values": [
      {"smiles": "c1cc(-c2sc(-c3ccncc3)c(-c3ccncc3)c2-c2ccncc2)ccn1", "Potency": "inactive"},
      {"smiles": "CCOC1OC(=O)C[C@H]1NC(=O)[C@@H]1CCCN1C(=O)[C@@H](NC(=O)c1ccc(N)c(Cl)c1)C(C)(C)C", "note": "(stereo not given in full)", "Potency": "inactive"},
      {"smiles": "CC(C)C[C@H](CC(=O)O)C(=O)N[C@@H](Cc1c[nH]c2ccccc12)C(=O)N[C@@H](C)c1ccccc1", "Potency": "inactive"},
      {"smiles": "CC(=O)Nc1ccc([C@H](C)C(=O)Nc2ncc(C(C)C)s2)cc1", "Potency": "3.72 µM (active)"},
      {"smiles": "OC[C@H]1O[C@@H](Oc2cc(O)cc(C=Cc3ccc(O)cc3)c2)[C@H](O)[C@@H](O)[C@H]1O", "Potency": "inactive"},
      {"smiles": "O=C(CCN1CCN(C(=O)OCc2cc(Cl)cc(Cl)c2)CC1)c1ccc2[nH]c(=O)oc2c1", "Potency": "inactive"},
      {"smiles": "O=C1NC(=O)C(=Cc2cccc(C(F)(F)F)c2)S1", "Potency": "inactive"},
      {"smiles": "Cc1ccccc1C(C(=O)NC1CCCCC1)N(C(=O)Cn1ccnc1C)c1cccc(F)c1", "note": "(stereo not given)", "Potency": "20.9 µM (active)"},
      {"smiles": "COc1cccc2c1CCCC2CCCN1CCN(C2CCCCC2)CC1", "note": "(stereo not given)", "Potency": "inactive"},
      {"smiles": "CCCCCNC(=O)N1CCC(CN(Cc2ccc(Cl)cc2)Cc2ccc([N+](=O)[O-])s2)C1", "note": "(stereo not given)", "Potency": "26.4 µM (active)"},
      {"smiles": "CC#CCn1c(N2CCC[C@@H](N)C2)nc2c1c(=O)n(Cc1nc(C)c3ccccc3n1)c(=O)n2C", "Potency": "4.18 µM (active)"},
      {"smiles": "Nc1ncnc2c1nc(Cl)n2[C@@H]1O[C@H](CO)[C@@H](O)[C@@H]1O", "Potency": "11.8 µM (active)"},
      {"smiles": "CCn1c(C(=O)N(C2CC2)C2CC2)cc2c3c(ncn3C)c(Nc3cc(C)n(C)n3)nc21", "Potency": "inactive"},
      {"smiles": "Cc1cnc(C(=O)O)c[n+]1[O-]", "Potency": "4.18 µM (active)"},
      {"smiles": "COc1ccc2c(Oc3ccc(NC(=O)c4c(C)n(CC(C)(C)O)n(-c5ccccc5)c4=O)nc3)ccnc2c1", "Potency": "inactive"},
      {"smiles": "CC(C)C(C)C=CC(C)C1CCC2C3=CC=C4CC(O)CCC4(C)C3CCC21C", "note": "(stereo not given)", "Potency": "inactive"},
      {"smiles": "CCCCCN(C)CCC(O)(P(=O)(O)O)P(=O)(O)O", "Potency": "inactive"},
      {"smiles": "O=c1c(O)c(-c2ccc(O)cc2)oc2cc(O)cc(O)c12", "Potency": "inactive"},
      {"smiles": "Cc1ccc([C@@H]2O[C@H](CO)[C@@H](O)[C@H](O)[C@@H]2O)cc1Cc1ccc(-c2ccc(F)cc2)s1", "Potency": "23.5 µM (active)"},
      {"smiles": "CC(C)(C)COc1ccc(-n2cc(C(=O)O)cn2)cc1C#N", "Potency": "inactive"},
      {"smiles": "CN(C)C1CCN(C(=O)c2ccc(NC(=O)Nc3nc(N4CCOCC4)nc(N4CCOCC4)n3)cc2)CC1", "Potency": "0.132 µM (active)"},
      {"smiles": "O=C(NCc1ccccc1)c1csc(Nc2ccncn2)n1", "Potency": "23.5 µM (active)"},
      {"smiles": "CC1(C)CCC[C@@]2(C)[C@@H]1CC[C@@]1(C)OC(=O)C[C@H]21", "Potency": "inactive"},
      {"smiles": "CC(C)=CC[C@@H](O)C1=CC(=O)c2c(O)ccc(O)c2C1=O", "Potency": "1.05 µM (active)"},
      {"smiles": "C[N+](C)(C)CC(=O)O", "Potency": "inactive"},
      {"smiles": "O=C(CCCCCCC(=O)Nc1ccccc1)NO", "Potency": "1.87 µM (active)"},
      {"smiles": "CC(=Cc1ccccc1)C=C1SC(=S)N(CC(=O)O)C1=O", "Potency": "inactive"},
      {"smiles": "COc1ccc(C2Sc3ccccc3N(CCN(C)C)C(=O)C2OC(C)=O)cc1", "note": "(stereo not given)", "Potency": "inactive"},
      {"smiles": "O=C(O)c1ccccc1C(=O)Nc1ccc(-c2ccccc2)cc1", "Potency": "inactive"},
      {"smiles": "CC[C@@H]1C=C(C)C[C@H](C)C[C@H](OC)[C@H]2O[C@@](O)(C(=O)C(=O)N3CCCC[C@@H]3C(=O)O[C@H](C(C)=C[C@@H]3CC[C@H](Cl)[C@H](OC)C3)[C@H](C)[C@@H](O)CC1=O)[C@H](C)C[C@H]2OC", "Potency": "16.6 µM (active)"},
      {"smiles": "COc1ccc(-c2oc3c(CC=C(C)C)c(OC4O[C@H](CO)[C@@H](O)[C@H](O)[C@@H]4O)cc(O)c3c(=O)c2OC2O[C@@H](C)[C@H](O)[C@@H](O)[C@@H]2O)cc1", "note": "(stereo not given in full)", "Potency": "23.5 µM (active)"},
      {"smiles": "O=C(O)c1ccc(-c2c[nH]c3ncc(-c4ccccc4)cc23)cc1C1CCCC1", "Potency": "14.8 µM (active)"},
      {"smiles": "NC[C@@H]1O[C@@H](O[C@H]2[C@@H](O)[C@H](O[C@@H]3[C@@H](O)[C@@H](N)C[C@H](N)[C@H]3O[C@H]3O[C@H](CN)[C@@H](O)[C@@H](O)[C@H]3N)O[C@H]2CO)[C@H](N)[C@@H](O)[C@@H]1O", "Potency": "inactive"},
      {"smiles": "Cc1ccc(F)c(NC(=O)Nc2ccc(-c3cccc4[nH]nc(N)c34)cc2)c1", "Potency": "26.4 µM (active)"},
      {"smiles": "O=C(O)c1ccc(-c2cc3cccnc3c(-c3ccc4nonc4c3)n2)cc1", "Potency": "14.8 µM (active)"},
      {"smiles": "N#CC1(c2ccc(NC(=O)c3cccnc3NCc3ccncc3)cc2)CCCC1", "Potency": "inactive"},
      {"smiles": "Cc1c(O)cccc1C(=O)N[C@@H](CSc1ccccc1)[C@H](O)CN1C[C@H]2CCCC[C@@H]2C[C@@H]1C(=O)NC(C)(C)C", "Potency": "18.7 µM (active)"},
      {"smiles": "N[C@H](CSC(c1ccccc1)(c1ccccc1)c1ccccc1)C(=O)O", "Potency": "9.35 µM (active)"},
      {"smiles": "O=c1c(-c2ccc(O)cc2)coc2cc(O)ccc12", "Potency": "inactive"},
      {"smiles": "Cn1c(N2CCCCS2(=O)=O)nc(C(=O)NCc2ccc(F)cc2)c(O)c1=O", "Potency": "inactive"}
    ]}
  ]
}
